# Compound activity deposited in PubChem BioAssay by several laboratories.
# Vc quorum ag: induces V. cholerae light production without autoinducers; V. cholerae BH1578 lux reporter, luminescence, 6 h; activation, % at 18.7 µM; 350,000 tested, 0.16% active; AID 588436; in the data active = activation mostly above about 9.7%, no sharp cut-off
# FBA Mtb inh: inhibits M. tuberculosis FBA enzyme; purified M. tuberculosis FBA, fluorescence read-out; inhibition, % at 1 µM; 360,000 tested, 2.3% active; AID 588726; in the data active = inhibition above about 27%;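 also: 0% = vehicle and 100% = reference inhibitor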
# Target sequence (P9WQA3 whole entry, looked up): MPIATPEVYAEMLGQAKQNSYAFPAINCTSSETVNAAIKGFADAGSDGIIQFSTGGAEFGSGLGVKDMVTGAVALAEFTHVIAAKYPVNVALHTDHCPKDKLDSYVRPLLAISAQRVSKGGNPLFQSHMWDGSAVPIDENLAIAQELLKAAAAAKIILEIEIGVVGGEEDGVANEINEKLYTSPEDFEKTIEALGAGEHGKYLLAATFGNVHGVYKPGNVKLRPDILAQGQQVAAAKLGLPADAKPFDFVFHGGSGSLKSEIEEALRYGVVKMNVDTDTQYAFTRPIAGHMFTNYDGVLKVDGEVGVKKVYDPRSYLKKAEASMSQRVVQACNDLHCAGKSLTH
# GDH-TPI inh: inhibits GDH-TPI coupling enzymes, artifact for Mtb FBA screen; GDH-TPI coupled enzyme counterscreen, NADH absorbance; inhibition, % at 4.8 µM; 360,000 tested, 1.2% active; AID 588335;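 also: 0% = DMSO wells and 100% = wells lacking the enzyme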
# CCHF vOTU inh-1: blocks the CCHF virus ovarian tumor domain protease; CCHFV vOTU protease, Pep-AMC fluorescence; inhibition, % at 11.5 µM; 370,000 tested, 0.55% active; AID 651958; also: 0% = vehicle wells with enzyme and 100% = no enzyme wells
# CCHF vOTU inh-2: CCHFV vOTU protease inhibition, confirmation | Recombinant CCHFV vOTU, Pep-AMC fluorescence | shares compounds with CCHF vOTU inh-1 | inhibition, % at 11.5 µM | AID 686976 | 1,900 tested, 17% active
# Numbers without * were called inactive; i = inactive; · = not tested or not shown. Only some compounds are listed: those with a hit (about 3.9% of all), similar ones and a draw of the others. Rule as the data show it, unless noted: active = inhibition above about 30%; inactive = the rest.
SMILES,Vc quorum ag,FBA Mtb inh,GDH-TPI inh,CCHF vOTU inh-1,CCHF vOTU inh-2
COc1cc(/C=N/N=C(/C(=O)c2ccccc2)c2ccccc2)cc(OC)c1O,0,-2,8,-7,·
Cc1ccc(Oc2coc3cc(OC(=O)c4cccs4)ccc3c2=O)cc1,i,10,-3,-16,·
CC(C)C(C(=O)NCc1ccco1)N(C(=O)CNS(=O)(=O)c1ccccc1)c1ccccc1 (stereo not given),0,-5,-6,34*,-13
CC1(C)OC(=O)C(=NNc2ccccc2[N+](=O)[O-])C(=O)O1,-5,-10,21,30*,-2
Cc1c2c(nc3c(C(=O)NC4CC4)cnn13)CCCC2,0,1,1,0,·
Oc1cc2ccccc2cc1-c1nnc2n1-c1ccccc1SC2,·,-1,-5,17,·
CCOc1ccc(NC(=O)CNS(=O)(=O)c2c(C)cc(C)cc2C)cc1,0,-1,1,43*,-16
CC(C)CCNC(=O)c1c(N)n(Cc2ccc3c(c2)OCO3)c2nc3ccccc3nc12,-1,3,1,54*,-14
CN(C)C1=NCCN1CCCCc1ccccc1,0,3,5,-7,·
CCN(CC)CCOc1ccc(-c2c(C)c3c(ccc4ccccc43)oc2=O)cc1,-1,4,9,0,·
COc1ccccc1NS(=O)(=O)c1cccc(C(=O)N/N=C/c2ccc(NC(C)=O)cc2)c1,i,-4,24,10,·
CCN(CC)S(=O)(=O)c1cccc(C(=O)N[C@H](C(=O)NC2=NCCS2)C(C)C)c1,1,0,-17,11,·
CCCCC[C@@H](C)N1C[C@@H](COCc2ccccc2)Oc2cc(N3CC[C@@H](O)C3)ccc2S1(=O)=O,·,·,·,31*,-4
CCCCn1c(NCc2ccc(N(C)C)cc2)nc2ccccc21,0,1,9,-4,·
CCN(CC)S(=O)(=O)c1cccc(C(=O)Nc2nnc(C)s2)c1,0,-1,3,31*,-5
COCCn1c(SCC(=O)NN2C(=O)NC(C)(c3ccccc3)C2=O)nnc1-c1ccncc1 (stereo not given),-1,-1,-4,35*,-21
c1ccc2nc(NN=C3CCCCC3)ccc2c1,i,4,17,-12,·
CC(C)c1[nH]nc2c1C(c1cccc(C(F)(F)F)c1)N(c1ccccc1)C2=O (stereo not given),·,·,·,34*,3
Cc1ccc(Cl)cc1NC(=O)CCC(=O)NCc1ccco1,i,1,4,-2,·
CC(O)CNc1nc2c(c(=O)n(C)c(=O)n2C)n1Cc1cccc(Br)c1 (stereo not given),i,1,9,6,·
OCC1OC(C(N=Nc2ccccc2)=NNc2ccccc2)C(O)C1O (stereo not given),·,·,·,31*,-16
COc1cccc(OC)c1C(=O)Nc1ccccc1N1CCCC1,0,2,-3,29,·
Cc1nn(Cc2ccc(Cl)cc2Cl)c(C)c1NC(=O)NC12CC3CC(CC(C3)C1)C2,i,-1,-4,4,·
O=C(O)C1CC(=O)N(c2ccc(F)cc2)C1 (stereo not given),-1,2,-7,-7,·
COc1ccc(C2(c3ccc(OC)cc3)NC(=O)N(CC(=O)Nc3ccc(OC)c(OC)c3)C2=O)cc1,0,0,0,9,·
SMILES,Vc quorum ag,FBA Mtb inh,GDH-TPI inh,CCHF vOTU inh-1,CCHF vOTU inh-2
CCCC[n+]1ccn(C2=C([O-])c3ccccc3C(=O)/C2=N\S(=O)(=O)c2ccccc2)c1,i,-3,4,58*,54*
Cc1nc2c(=O)n(C)c(=O)nc-2n(C)n1,0,-12,1,102*,99*
CCOC(=O)c1c(C)oc2c1c(C=NCc1ccccn1)c(O)c1ccccc12,0,-2,7,63*,24
COc1ccc(-c2oc3ccccc3c2C(=O)OCc2ccc([N+](=O)[O-])cc2)cc1,i,2,2,9,·
Cc1cc(C)n2cc(CSCc3ccco3)nc2n1,1,8,11,4,·
COc1ccc(C2=Nn3c(nnc3-c3ccccc3)SC2)cc1OC,0,2,13,-6,·
O=C1c2ccccc2[C@@H]2C[C@@H](O)[C@H](Nc3cccc4ccccc34)CCN12,i,2,1,54*,-21
C=CCCC[C@H]1OC(=O)[C@H](C)NC(=O)[C@H](C(C)C)NC(=O)[C@@H]2CCCN2C(=O)[C@H](Cc2ccccc2)OC(=O)[C@@H](C(C)C)N(C)C(=O)[C@H](C(C)C)NC(=O)C1(C)C,·,·,·,30*,6
O=C1CCOc2cc(OCc3ccccc3)ccc21,-2,3,-3,2,·
CN=C(Nc1cccnc1)c1cccc(C(F)(F)F)c1,i,0,0,49*,-14
Nc1ccn(CC(=O)NCCc2ccccn2)c(=O)n1,i,6,10,4,·
CCC1Oc2ccc(C)cc2N(CC(=O)N(Cc2ccncc2)Cc2ccco2)C1=O (stereo not given),-17,-2,10,-12,·
O=C1Nc2ccccc2Nc2ccc([N+](=O)[O-])cc21,-1,-1,12,38*,27
CC(C)Cc1nc2oc3c(Cl)ncnc3c2c2c1CCC2,0,2,8,-10,·
Cc1ccccc1N=Cc1cccc(O)c1O,0,-5,4,·,·
O=C(Nc1ccc([N+](=O)[O-])cc1)N1CCCCCC1,-1,0,15,18,·
Cc1cc(C)n(C2CCCCC2OC(=O)CCc2ccccc2)n1 (stereo not given),i,0,2,14,·
CCCCC[C@H](C)N1C[C@H](COCc2ccccc2)Oc2cc(N3CC[C@@H](N(C)C)C3)ccc2S1(=O)=O,·,·,·,37*,3
COc1ccc(/C(C)=N/NC(=O)c2ccc(NS(=O)(=O)c3cccs3)cc2)cc1,i,7,15,-11,·
O=C(NCc1ccc(F)cc1)Nc1ccc(Cl)cc1,i,1,1,0,·
COc1cc(N)c2ncccc2c1Br,-1,0,12,105*,25
Cc1ccc(C)c(CC(=O)N2CCCC(c3cc(C(=O)Nc4ccc5c(c4)OCO5)no3)C2)c1 (stereo not given),0,1,0,-3,·
CC(NC(=O)Nc1ccc(O)cc1)(C(F)(F)F)C(F)(F)F,-1,-1,4,52*,-2
Cc1ccccc1NC1=C/C(=N\S(=O)(=O)c2cccs2)c2ccccc2C1=O,0,-5,16,101*,98*
COc1ccccc1NCc1cc(=O)oc2c(C)c(O)ccc12,0,6,12,-4,·
Cc1ccc(C2(c3ccc(C)cc3)CC2C(=O)Nc2ccc([N+](=O)[O-])cc2O)cc1 (stereo not given),0,-6,5,34*,-5
CCc1cc(=O)oc2cc(OCC(=O)OC)c(Cl)cc12,4,7,4,-6,·
CCOC(=O)[C@]12CCCC=C1N(CCc1ccc(OC)c(OC)c1)C(=O)[C@H](CC(=O)N1CCCC1)C2,·,·,·,33*,-23
COc1ccsc1C(=O)NCCN1CCOCC1,0,2,-2,-9,·
CCOC(=O)CSc1nc2c(sc(=S)n2-c2ccc(CC)cc2)c(=O)[nH]1,1,3,33*,35*,23
